High-throughput results as filed in PubChem BioAssay.
A selection: hits, their analogues and other compounds. The true share with any hit is near 4.7%.
TRHR ag = activates the human TRH receptor; P34981; TRHR cells, calcium flux fluo-8, FDSS agonist mode; activation, % at 2 µM; 360,000 tested, 0.18% active; AID 493084
Target sequence (P34981 whole entry, looked up): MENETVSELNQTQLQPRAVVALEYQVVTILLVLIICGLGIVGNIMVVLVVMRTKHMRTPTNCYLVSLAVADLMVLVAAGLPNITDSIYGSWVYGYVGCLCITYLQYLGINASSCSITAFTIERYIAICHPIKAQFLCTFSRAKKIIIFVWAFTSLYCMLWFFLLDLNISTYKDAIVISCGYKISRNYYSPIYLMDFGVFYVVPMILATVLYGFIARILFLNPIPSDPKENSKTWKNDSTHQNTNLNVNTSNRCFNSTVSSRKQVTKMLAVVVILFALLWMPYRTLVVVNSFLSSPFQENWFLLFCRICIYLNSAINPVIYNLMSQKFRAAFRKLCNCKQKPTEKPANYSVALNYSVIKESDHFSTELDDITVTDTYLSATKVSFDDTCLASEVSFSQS
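Steps: seed TRHR cells overnight; add fluo-8 no-wash Ca dye, RT 30 min–1.5 h; record 10 s baseline; pin-transfer compounds; monitor fluorescence 1 cycle/s for the agonist window. Calcium increases flag candidate agonists.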
D1 ag = human D1 receptor agonism; P21728; HEK293 T-REx D1 cells, calcium flux, agonist mode; activation, % at 2 µM; 360,000 tested, 1% active; AID 504660
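Agonism was scored from calcium flux recorded over 180 s (1 read/s) after pintool compound addition, following a 10-cycle baseline. Cells were inducible force-coupled HEK293 TREx D1, plated overnight at 30 C and loaded with no-wash calcium dye.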
TRHR PAM = allosterically enhances the human TRH receptor; enhancement, % at 2 µM; 360,000 tested, 0.66% active; P34981; TRHR cells, fluo-8 calcium fluorescence, EC20 TRH enhancement; AID 493056; in the data active = enhancement above about 30%
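TRHR-expressing cells loaded with fluo-8 calcium dye were read kinetically (ex 480/em 530) during compound addition, then stimulated with an EC20 of TRH (10 nM final). Enhancement of the Gq-mediated intracellular calcium response was scored.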
D1 PAM = human D1 dopamine receptor positive modulation; P21728; HEK293 TREx D1 cells, calcium flux, dopamine EC20 potentiation; potentiation, % at 10 µM; 360,000 tested, 0.036% active; in the data active = potentiation above about 30%
D1 antagonist = blocks dopamine activation of the human D1 receptor; P21728; HEK293 TREx D1 cells, calcium flux, dopamine EC80; hits give low values; activity change, negative = inhibition, % at 10 µM; 360,000 tested, 3.2% active; in the data active = activity change below about -30%
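After overnight tetracycline induction at 30 C, force-coupled D1 HEK293 cells took up a no-wash calcium dye at room temperature. Compounds were added and monitored 180 s, and the response to EC80 dopamine was then recorded.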
Each line names hits and unclear results; the compound was inactive in the other large screens. Cut-off read from the data, not from the text of the source, unless noted: active = activation above about 30%; inactive = the rest.

COc1ccc(/C=N/Nc2ccc([N+](=O)[O-])cc2)cc1Cn1cc([N+](=O)[O-])cn1	none (no result: D1 antagonist)
COc1ccc(C(=O)Nc2cccc(C(=O)N/N=C/c3ccc(OC)cc3OC)c2)cc1	D1 antagonist -48
CCCCn1cc(S(=O)(=O)c2ccc(OC)cc2)c(=O)c2cc(F)c(F)cc21	D1 antagonist -39
COc1ccccc1N1CCN(CCCNC(=O)Nc2ccccc2C)CC1	D1 antagonist -42
C/C(=N\NC(=O)c1nnn(-c2nonc2N)c1CN(C)c1ccccc1)c1cccc(O)c1	D1 antagonist -39
NS(=O)(=O)c1ccc(Nc2nc(-c3cccc([N+](=O)[O-])c3)cs2)cc1	D1 antagonist -30.6
O=C(NN=C1CCN(Cc2ccccc2)CC1)c1ccccc1O	D1 antagonist -31
CCc1oc(C(=O)OC)cc1CSC(=N)N	none
COc1ccc(/C=N/Nc2ncnc3sc(C)c(C)c23)cc1	none
CC(=O)Nc1ccc(Nc2cc(C)nc3c(-c4ccccc4)c(C)nn23)cc1	D1 antagonist -30
CCOC(=O)c1ccc(CN(Cc2ccc(C)cc2)S(=O)(=O)c2ccc(NC(C)=O)cc2)cc1	none
CC(=O)c1cccc(NC(=O)C(C)OC(=O)c2ccc(-n3cnnn3)cc2)c1 (stereo not given)	none
Cc1ccc2nc3n(c2c1)CCCN3	none
C=CCN1C2CCCC1CC(NC(=O)Nc1cc(C)cc(C)c1)C2 (stereo not given)	none
COCCCN1C(=O)C(=O)/C(=C(/O)c2ccc(S(=O)(=O)N3CCCCC3)cc2)C1c1ccc(O)cc1 (stereo not given)	none
Cc1ccc(NS(=O)(=O)c2ccc3c(c2)OCCCO3)cc1S(=O)(=O)N1CCOCC1	D1 antagonist -35
CCOc1ccc(CNC(=O)CCC(=O)N2CC(C)Sc3ccccc32)cc1 (stereo not given)	none
O=C(CCN1C(=O)c2ccccc2C1=O)Nc1ccc(S(=O)(=O)N2CCOCC2)cc1	none
COc1ccc(NC(=O)CSc2n[nH]c(-c3ccccn3)n2)cc1	D1 antagonist -65
COc1ccc(CCNc2nc3c(-c4cccc(C)c4)nnn3c3ccccc23)cc1OC	none
CCN(CC)S(=O)(=O)c1cccc(-c2nnc(SCCCC(=O)c3ccccc3)o2)c1	none
O=C(COc1ccccc1F)N1CCc2ccccc2C1	D1 antagonist -58
Cc1nnsc1-c1onc(C)c1C(=O)Nc1cc(Cl)cc(Cl)c1	D1 antagonist -34
CCN(CC)S(=O)(=O)c1ccc(S(=O)(=O)N2CCCC2)cc1	TRHR PAM 38.4
CCCCN(CC)CCCNC(=O)CCN1N=C(c2ccc(OC)cc2)CCC1=O	none
Cc1cc(O)cc2c1C(=O)/C(=C/c1ccco1)O2	D1 ag 42
CC(C)COc1ccc(C(=O)NCC2(N3CCN(C)CC3)CCCCC2)cc1	none
Cc1ccc(SCC(=O)Nc2cc([N+](=O)[O-])ccc2O)cc1	D1 ag 30
CCOc1ccccc1C(=O)Nc1c(C(=O)Nc2ccc(F)cc2)oc2ccccc12	TRHR PAM 43
Clc1ccc2nc(C3CCN(Cc4ccccc4)CC3)[nH]c2c1	none
Cn1cc(Cl)c(C(=O)Nc2cnn(Cc3ccc(F)cc3)c2)n1	D1 antagonist -42
Fc1ccc(Cn2c(-c3cccc(Br)c3)nc3ccccc32)cc1	none (no result: D1 antagonist)
O=C(Cn1cc(S(=O)(=O)c2ccccc2)c(=O)c2cc3c(cc21)OCO3)Nc1ccccc1	none
O=S(=O)(N1CCCCC1)N1CCN(CC(O)COc2ccc3cc(Br)ccc3c2)CC1 (stereo not given)	none
CCN(Cc1nc(-c2cccc(C)c2)no1)C(=O)c1ccc2c(c1)OCO2	D1 ag 35.0 (no result: D1 PAM)
CC1CC(OCC(O)C[N+]2(C)CCOCC2)CC(C)(C)C1 (stereo not given)	none
CC(C)Cc1[nH]c(=O)c(C#N)c2c1COC(C)(C)C2	D1 antagonist -32.7
Cn1c(C(=O)Nc2ccc(Cl)cc2)cc2cc(Cl)ccc21	TRHR PAM 32.5
O=C(Nc1nc2ccccc2n1CCN1CCCC1)C1CCCCC1	D1 antagonist -30
C=Cc1ccc(Cn2c(=O)cc(C)c3c(C)nn(-c4ccccc4)c32)cc1	none
COc1cc(NC(=O)CCN2CCN(Cc3ccccc3)CC2)cc(OC)c1	none
